In general, inhibition refers to the relative decrease from the control value, in per cent.

Out of some 220,000 compounds screened, about 530 (0.24%) were called active. Cut-off read from the data, not from the text of the source: active = inhibition above about 13%; inconclusive = no clear call, values can overlap the other calls; inactive = below that. Shown is part of a subset that was picked to be rich in actives. Potency and affinity values are given separately.

Bifunctional protein GlmU (Mycobacterium tuberculosis (strain ATCC 25618 / H37Rv)), sequence (P9WMN3 whole entry, looked up): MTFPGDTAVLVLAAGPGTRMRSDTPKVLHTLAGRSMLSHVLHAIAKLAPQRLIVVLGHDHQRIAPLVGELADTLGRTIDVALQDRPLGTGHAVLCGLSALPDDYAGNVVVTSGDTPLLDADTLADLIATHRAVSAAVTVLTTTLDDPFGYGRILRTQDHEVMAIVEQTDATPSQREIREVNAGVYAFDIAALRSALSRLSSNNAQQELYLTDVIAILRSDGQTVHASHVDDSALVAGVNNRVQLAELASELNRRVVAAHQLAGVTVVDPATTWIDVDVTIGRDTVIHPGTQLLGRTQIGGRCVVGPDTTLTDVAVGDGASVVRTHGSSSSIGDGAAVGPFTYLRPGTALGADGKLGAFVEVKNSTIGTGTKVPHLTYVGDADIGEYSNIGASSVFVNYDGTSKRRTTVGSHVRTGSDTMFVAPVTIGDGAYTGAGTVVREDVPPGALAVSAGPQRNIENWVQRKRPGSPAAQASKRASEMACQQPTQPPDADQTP

This test has as its target Bifunctional protein GlmU (Mycobacterium tuberculosis (strain ATCC 25618 / H37Rv)) (UniProt P9WMN3). The test can be described thus: inhibition of mycobacterial GlmU enzyme – biochemical, glucosamine-1-phosphate acetyltransferase (AID 1376).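 Note: 0% = complete reaction with vehicle and 100% = reaction without substrate.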 As to conditions: M. tuberculosis GlmU acetyltransferase enzyme assay; active compounds read high;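 tested at 30 µM in the primary screen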.
For `CCC(=NC(C)c1ccccc1)c1c(O)n(C)c(=O)n(C)c1=O` (configuration not stated), the inhibition is -3.09% (inactive).

With `O=C(c1ccccc1)N1CCN(c2ccc([N+](=O)[O-])c(NCc3cccnc3)c2)CC1`, the inhibition was -14.7% (inactive).

For the compound `CC1=C(C#N)c2nc(N)c(C#N)c(C)c2/C1=C\c1ccc(C)cc1`, the inhibition was 2.53% (inactive).

Consider `Cc1ccccc1CN1C(=O)CSc2ccc(C(=O)N3CCOCC3)cc21`, for which the inhibition was 0.57% (inactive).

As for `Cn1cccc1/C=C1\SC(=S)N(NC(=O)c2ccccc2O)C1=O`, the inhibition was 0.05% (inactive).

For the compound `Cc1cc(/C=N/Nc2ccc([N+](=O)[O-])cn2)c(C)n1-c1ccc(C(=O)O)cc1`, the inhibition is 18.4% (active).

Take `O=C(O)c1ccc(NS(=O)(=O)c2ccc3c(c2)C2C=CCC2C(c2ccccc2F)N3)cc1` (configuration not stated): the inhibition was 25.9% (inactive).

Turning to `Oc1ccc(O)c(Cc2nc3ccccc3[nH]2)c1`, the inhibition is 14.4% (active).

On to `CC12CCC(C(=O)NNc3ccccc3)(OC1=O)C2(C)C` (configuration not stated), for which the inhibition was -5.23% (inactive).

In the case of `O=C(CSc1nc2ccccc2n1CCc1ccccc1)c1ccc(O)c(O)c1`, the inhibition is 23.3% (active).

For the compound `CNC(=O)c1ncoc1-c1ccc(Cl)cc1`, the inhibition is -1.29% (inactive).

Consider `COc1cc(C(=O)N2CCN=C2c2ccccc2)cc(OC)c1OC`, for which the inhibition was -4.46% (inactive).

In the case of `CC(C)C(NC(=O)C1CCC(C(C)(C)C)CC1)C(=O)NCc1cccnc1` (configuration not stated), the inhibition was 5% (inactive).

For the compound `O=C(c1nnsc1S(=O)(=O)c1ccc(Cl)cc1)N1CCOCC1`, the inhibition is 0.93% (inactive).

`COc1ccc(OCCCC(=O)NCCc2nc3ccccc3[nH]2)cc1`: the inhibition is 5.71% (inactive).

In the case of `Cc1ccc(NC(=O)Cn2sc3nc(C)cc(C)c3c2=O)c(Cl)c1`, the inhibition is 2.26% (inactive).

Consider `CCC(=O)Nc1ccc(Oc2ccc3c(c2)C(=O)N(c2ccc(O)cc2)C3=O)cc1`, for which the inhibition was 2.87% (inactive).

`Cc1c(Cl)cc(-n2cnnn2)cc1[N+](=O)[O-]`: the inhibition is 0.95% (inactive).

`Cc1ccccc1Nc1nc(N)nc(COC(=O)c2ccccc2)n1`: the inhibition is 6.9% (inactive).

Regarding `COc1ccc(-n2c(C)cc(/C=C/c3nc(O)c([N+](=O)[O-])c(=O)[nH]3)c2C)cc1`, the inhibition is 10% (inactive).

Consider `O=C(NCc1ccc(F)cc1)C1CCCN(c2nc3ccsc3c(=O)s2)C1` (configuration not stated), for which the inhibition was 2.37% (inactive).

As for `COc1ccc(Cl)cc1NC(=O)NC(C)C`, the inhibition is -2.94% (inactive).

In the case of `O=C(c1ccccc1)c1ccccc1C(=O)N1CCCC1`, the inhibition was 13.3% (active).

For `O=C(CSc1ncn[nH]1)NCCOc1ccccc1`, the inhibition was -0.55% (inactive).

For the compound `CC(CCc1ccccc1)NC(=O)c1cccc([N+](=O)[O-])c1` (configuration not stated), the inhibition was 13.1% (active).

On to `O=C(/C=C/NNC(=O)c1ccc(Br)cc1)c1ccccc1`, for which the inhibition is -0.31% (inactive).

For `COc1ccc(Br)cc1S(=O)(=O)N1CCCC1`, the inhibition is 14.1% (active).

`Cc1ccc(C)c(C2=CSC3=NS(=O)(=O)CCN23)c1`: the inhibition is 14.7% (active).

For `CCNc1oc(-c2ccc(OC)cc2)nc1S(=O)(=O)c1ccc(Br)cc1`, the inhibition was -0.98% (inactive).

In the case of `Cc1ccccc1-c1cc(=O)c2c(O)cccc2o1`, the inhibition is -2.72% (inactive).

In the case of `CC(=O)Nc1ccc(NC(=O)C(Cc2ccccc2)NC(=O)C2CCCCC2)cc1` (configuration not stated), the inhibition was 1.61% (inactive).

Regarding `CCOC(=O)c1c(NC(=O)CN2CCCCC2)sc(CN(C)C)c1-c1ccccc1`, the inhibition is -2.86% (inactive).

Consider `COc1cc(C(=O)Oc2ccc3c(c2)OCC3=O)cc(OC)c1OC`, for which the inhibition was 1.2% (inactive).

Turning to `Cc1cc(/C=C2\SC(=S)NC2=O)c(C)[nH]1`, the inhibition was 13.5% (active).

For `CCC(C)(NC(=O)Cc1c[nH]c2ccccc12)C(=O)NC1CCCCC1` (configuration not stated), the inhibition was 0.49% (inactive).

For `Cc1c(C(=O)O)cccc1-c1ccc(/C=C2/NC(=O)N(c3ccccc3)C2=O)o1`, the inhibition is -0.48% (inactive).

Take `CCOc1ccc(CNC(=O)CCS(=O)(=O)Cc2ccc(C)cc2)cc1OC`: the inhibition was 2.73% (inactive).

On to `Cc1sc2nc(SCc3ccccc3)n(Cc3ccco3)c(=O)c2c1C`, for which the inhibition was -1.04% (inactive).

For the compound `O=C(NCCc1c[nH]c2ccccc12)C(F)(F)F`, the inhibition was -4.42% (inactive).

With `COc1ccc(C(=O)Nc2ccc([N+](=O)[O-])cn2)c(OC)c1`, the inhibition was 0.14% (inactive).

On to `CCCCCCNCc1c(F)cccc1Cl`, for which the inhibition is -1.27% (inactive).

Consider `O=C(/C=C/c1ccco1)Nc1ccccc1C(=O)O`, for which the inhibition was 15% (active).

Regarding `CC(C)CCN(CCC(C)C)C(=O)Cc1c(O)c2ccccc2[nH]c1=O`, the inhibition is -2.47% (inactive).

As to `c1ccc(CCn2nnnc2C(c2cccnc2)N2CCN(c3ccccc3)CC2)cc1` (configuration not stated), the inhibition is -3.96% (inactive).

Consider `COc1cc2c(cc1OC)C(SC)=NC1(CCCC1)C2`, for which the inhibition was 2.45% (inactive).

In the case of `COc1ccc(S(=O)(=O)N(C)CC(=O)Nc2ccc3c(c2)OCO3)cc1OC`, the inhibition is -3.21% (inactive).

With `Cc1cc(C)n2nc(CC(=O)NCc3ccc(F)cc3)nc2n1`, the inhibition was 3.44% (inactive).

On to `COc1cccc(OCC(Cn2cnc3ccccc32)OC(C)=O)c1` (configuration not stated), for which the inhibition was -0.44% (inactive).

`COC(=O)CCCC1=CC2=C(c3ccccc3)C(=O)C(C)(OC(=O)C3CCCC3)C(=O)C2=CN1C1CC1` (configuration not stated): the inhibition is 1.9% (inactive).

For `O=C(O)c1ccc(Oc2c(C(F)(F)F)oc3cc(O)ccc3c2=O)cc1`, the inhibition is -3.31% (inactive).

On to `N#Cc1ccccc1CN1C(=O)S/C(=C/c2cccn2-c2cccc(C(=O)O)c2)C1=O`, for which the inhibition is 2.69% (inactive).

`N=C1/C(=C\c2ccc(-c3cc(Cl)cc(Cl)c3)o2)C(=O)N=C2SC=C(c3ccccc3)N12`: the inhibition is -7.2% (inactive).

As for `CS(=O)(=O)NNC(=O)c1sccc1OCc1ncc(C(F)(F)F)cc1Cl`, the inhibition is -2.98% (inactive).

As to `CCCn1c(SCC(=O)Nc2ccc(OCC)cc2)nnc1C(C)C`, the inhibition is 2.8% (inactive).

On to `Cc1c(NC(=O)c2ccc3c(c2)C(=O)N(Cc2ccco2)C3=O)cccc1C(=O)O`, for which the inhibition is -0.73% (inactive).

As to `Clc1ccc(-c2csc(Nc3cccnc3)n2)cc1`, the inhibition is -1.87% (inactive).

On to `CCN(CC)c1ccc(C(=O)O)cc1`, for which the inhibition was -1.49% (inactive).

As to `COc1ccccc1/C=N/NC(=O)C(=O)NCc1cccnc1`, the inhibition is 3.16% (inactive).

With `O=C(Cn1cnc2c(nnn2Cc2ccc(F)cc2)c1=O)N1CCCc2ccccc21`, the inhibition is -5.31% (inactive).

For `Nc1c(C(=O)Nc2nc3ccccc3s2)sc2nc(-c3cccs3)ccc12`, the inhibition was -1.14% (inactive).

For `Cc1cc(C(=O)NC(C)c2ccccc2)c2cc(F)ccc2n1` (configuration not stated), the inhibition is 2.48% (inactive).

`O=C(Nc1cccc(-c2csc(Nc3ccc(Cl)cc3)n2)c1)c1cccc(C(F)(F)F)c1`: the inhibition is 0.14% (inactive).

The values above are taken from PubChem BioAssay AID1376 (SRMLSC, 2008).
